SMILES strings stand for the structures. Records with an inconclusive call do not appear. Where a call stands in place of a potency, no number is given. The source made the active and inactive calls. The call rests on the fitted dose curve; in most records, active means well fitted curve in the direction sought with a large enough effect; inconclusive means small, poorly fitted or top-dose-only effect, or effect the other way, or another doubt; inactive means no such curve, though single readings can be large or run the other way.

A short description of the assay: Cell Viability Secondary Assay to Characterize qHTS Inhibitors of the Interaction of Thyroid Hormone Receptor and Steroid Receptor Coregulator 2. Conditions: cell viability counter-screen, qHTS titration; series mostly up to 29.9 µM. The text has this:
NIH Molecular Libraries Probe Production Network [MLPCN]
NIH Chemical Genomics Center [NCGC]
Assay Provider: R. Kip Guy, St. Jude Children's Research Hospital
Thyroid receptor (TR) regulates many homeostatic processes including basal metabolism, cardiovascular function, body weight, and lipid trafficking. TR modulators are potential therapeutics for obesity and hyperlipidemias but current thyroid analogs have undesirable side effects, particularly cardiac stimulation. This secondary assay characterized selected actives identified in the qHTS for Inhibitors of the Interaction of Thyroid Hormone Receptor and Steroid Receptor Coregulator 2. The human follicular thyroid carcinoma cell line WRO (kindly provided by Dr. M. D. Ringel) stably expresses TRbeta and a luciferase reporter gene fused to TR response element. The effect of compounds on the viability of these cells was assessed by measuring ATP levels. Compounds that reduce cell viability are likely cytotoxic.
NCGC Assay Protocol Summary:
Cells were maintained in RPMI 1640 culture medium supplemented with 10% heat-inactivated FBS, 0.33 mg/ml hygromycin, 0.33 mg/ml geneticin, 50 units/ml penicillin, 50 ug/ml streptomycin. Cells were harvested and resuspended at 330,000 cells/ml in assay medium (50% DMEM 50% F-12 medium without Phenol-Red (Cellgro #16-405-CV), L-glutamine, 10% heat inactivated and charcoal treated FBS, 100 uM non-essential amino acid, 50 units/ml penicillin, 50 ug/ml streptomycin). Cells were dispensed at 10,000 cells/30 ul/well into 384 well plates (Corning 3917) and incubated 12 h at 37 C and 5% CO2. Compounds and T3 (100nM final concentration) were added using a pin tool and plates were incubated 16 h incubation at 37 C and 5% CO2. Following incubation, plates were equilibrated at ambient temperature for 30 min, 20 ul of CellTiter-Glo (Promega) was added and luminescence was detected by an EnVision (PerkinElmer).
In the case of `CCCCCCN=CC1=C(O)CC(C)(C)CC1=O`, the Potency entry is “inactive”.

For `Cc1cccc(S(=O)(=O)c2cn(Cc3ccccc3)c3cc(N4CCC(C)CC4)c(F)cc3c2=O)c1`, the Potency result is “inactive”.

Regarding `COc1ccc(-c2nc(CS(=O)CC(=O)NCc3ccccn3)c(C)o2)cc1` (centres undefined), the Potency result was “inactive”.

For `CN1c2ccccc2C(C)(C)C12C=Nc1c(cc(N3CCOCC3)c3ccccc13)O2` (centres undefined), the Potency result is “inactive”.

`CC(NC(=O)Nc1ccc(O)cc1)(C(F)(F)F)C(F)(F)F`: the Potency result was “inactive”.

`CS(=O)(=O)c1ccc(C(=O)OCC(=O)NC(=O)C2CCCCC2)cc1[N+](=O)[O-]`: the Potency result was “inactive”.

For `CCOc1ccc(C2=Cc3cc(OC)c(OC)cc3C(=C(Cl)Cl)O2)cc1`, the Potency entry is “inactive”.

For the molecule `CN(CCO)c1nc(N)c2c(N)nc3c(c2c1C#N)CC(=O)N3C1CCCC1`, the Potency result is “inactive”.

As for `CCC(C)NC(=O)COC(=O)c1csc2c1CCCC2` (centres undefined), the Potency entry is “inactive”.

With `O=c1cc(C23CC4CC(CC(C4)C2)C3)[nH][nH]1`, the Potency entry is “inactive”.

With `COc1ccc(C(=O)Oc2ccc(C(c3c(C)[nH][nH]c3=O)c3c(C)[nH][nH]c3=O)cc2OC)cc1`, the Potency entry was “inactive”.

As to `CN(C)c1cc(Cl)c2nonc2c1N`, the Potency result was “inactive”.

Regarding `CCN(C(=O)C1CCCN(c2ncnc3onc(-c4ccc(F)cc4)c23)C1)c1ccccc1` (centres undefined), the Potency entry was “inactive”.

Consider `CC1=NN(c2ccc(F)cc2)C(=O)C1C(c1cccc(O)c1)c1c(C)[nH]n(-c2ccc(F)cc2)c1=O` (centres undefined), for which the Potency result is “inactive”.

For `CCOC(=O)C(NC(=O)Nc1ccc(O)cc1)(c1ccccc1)C(F)(F)F` (centres undefined), the Potency entry was “inactive”.

Regarding `Cn1c(=O)[nH]c2nnc(-c3ccc(Cl)c(Cl)c3)nc2c1=O`, the Potency result was “inactive”.

With `Cc1nc2ccccc2n2c(O)c(CC(=O)O)cc12`, the Potency result is “inactive”.

In the case of `CN(C(=S)Nc1cccnc1)c1ccc(O)cc1`, the Potency entry was “inactive”.

For the molecule `COc1ccc(CN2C(=O)Cc3c2nc(N)c2c(N)nc(N4CCCCC4)c(C#N)c32)cc1`, the Potency entry is “inactive”.

Regarding `CCC(NC(=O)Nc1ccc(O)cc1)(C(F)(F)F)C(F)(F)F`, the Potency entry is “inactive”.

Turning to `O=C(NNc1cc(N2CCOCC2)nc(N2CCOCC2)n1)c1ccc([N+](=O)[O-])cc1`, the Potency result is “inactive”.

For `Cn1c(-c2ccc(=O)[nH]c2)nc2ccccc21`, the Potency result is “inactive”.

Take `Oc1ccc2ccccc2c1/C=N/c1nc2c(s1)CCCC2`: the Potency result was “inactive”.

On to `CC1(C)C(N(O)C(=O)Nc2ccc(Cl)cc2)N(c2ccc(Cl)cc2)C(=O)N1CC(=O)NN` (centres undefined), for which the Potency result is “inactive”.

`COc1cc(C(c2c(C)[nH][nH]c2=O)c2c(C)[nH][nH]c2=O)ccc1OC(=O)c1ccccc1OC`: the Potency result is “inactive”.

`Cn1c(CCN2CCCCC2)nc2cc(NS(=O)(=O)c3ccc(Cl)cc3)ccc21`: the Potency entry is “inactive”.

For `Nc1cc(-c2ccncc2)c[nH]c1=O`, the Potency entry is “inactive”.

`O=C(O)[C@H]1CN(CCCP(=O)(O)O)CCN1`: the Potency result is “inactive”.

As to `Cc1ccc(OC(=S)Nc2ccc(O)cc2)cc1`, the Potency result was “inactive”.

Consider `CCOc1cc(C(c2c(C)[nH][nH]c2=O)c2c(C)[nH][nH]c2=O)ccc1OS(=O)(=O)c1ccc(C)cc1`, for which the Potency result is “inactive”.

Turning to `CCc1ccc2c(c1)c1nc(C)sc1n2CC`, the Potency entry is “inactive”.

Regarding `CN1CCc2ccc3c4c2[C@]1(C)Cc1cccc(c1-4)OCO3`, the Potency is 8.91 µM (active).

Take `C/C(=C\C(=O)c1ccccc1)Nc1ccc(O)cc1`: the Potency result was “inactive”.

`Nc1cnccc1C(=O)O`: the Potency entry was “inactive”.

`COc1cc(C(c2c(C)[nH][nH]c2=O)c2c(C)[nH][nH]c2=O)ccc1OC(=O)c1cccc(C)c1`: the Potency entry was “inactive”.

With `CCSc1ncc(Cl)c(C(=O)Nc2nc3ccc(OC)cc3s2)n1`, the Potency result is “inactive”.

On to `CCOc1ccc(NC(=O)C(c2ccccn2)N(C(=O)CCl)c2ccc(F)cc2)cc1` (centres undefined), for which the Potency entry is “inactive”.

`Cc1ccc2c(CC(=O)Nc3c(C(=O)c4ccc(F)cc4)oc4ccccc34)coc2c1C`: the Potency result was “inactive”.

Turning to `Cc1[nH][nH]c(=O)c1C(c1ccc(-c2ccccc2C(=O)O)o1)c1c(C)[nH][nH]c1=O`, the Potency entry is “inactive”.
